This note sets out measurements from PubChem BioAssay (NCATS).

The nature of assay [1]: qHTS of pediatric cancer cell lines to identify multiple opportunities for drug repurposing: Primary screen for control Hh wild type fibroblast cells (AID 1347106).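 Also: series mostly up to about 46 µM; a drop in luminescence marks cytotoxicity and a rise apparent proliferation; nearly all actives have a fitted effect of over 55% in size.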 An outline of the steps: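 Cells (500-1,000/well) in growth media were settled 5 h at 37 degrees C, then given compounds for 48 h. Viability was read as CellTiter-Glo luminescence. Primary runs used MIPE at 11 points (0.78 nM-46 µM) and NPC at 8 points (0.59 nM-46 µM); follow-ups used 11 points.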
(In qHTS, concentration-response curves come from the screen itself.)

A short description of assay [2]: qHTS of pediatric cancer cell lines to identify multiple opportunities for drug repurposing: Primary screen for Rh41 cells (AID 1347108). Also: nearly all actives have a fitted effect of over 70% in size. Also: potency is read from the fitted curve at half-maximal effect. An outline of the steps: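 Following a 5-hour attachment period, cells at 500-1,000/well received compounds and were cultured for 48 hours. CellTiter-Glo was added and luminescence read to estimate viable, metabolically active cells.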

Assay [3] is described as follows: qHTS of pediatric cancer cell lines to identify multiple opportunities for drug repurposing: Primary screen for Rh30 cells (AID 1347107). Also: nearly all actives have a fitted effect of over 75% in size. Also: potency is read from the fitted curve at half-maximal effect. An outline of the steps: (§1)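 Cells (500-1,000/well) rested 5 h, then received compounds for 48 h; metabolically active cells were measured by CellTiter-Glo luminescence. Final concentrations spanned up to 46 µM (MIPE, 11-point) or 0.59 nM-46 µM (NPC, 8-point) in primary screens, 11-point in follow-ups.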

Assay [4] can be described thus: qHTS of pediatric cancer cell lines to identify multiple opportunities for drug repurposing: Confirmatory screen for NB1643 cells (AID 1347109). Also: nearly all actives have a fitted effect of over 45% in size. Also: potency is read from the fitted curve at half-maximal effect. An outline of the steps: as §1
A short description of assay [5]: qHTS of pediatric cancer cell lines to identify multiple opportunities for drug repurposing: Confirmatory screen for A673 cells (AID 1347110).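 Also: cells exposed to compound for 48 h before the viability read; nearly all actives have a fitted effect of over 65% in size.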 Also: potency is read from the fitted curve at half-maximal effect. An outline of the steps:
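Concentration-response curves came straight from titrations: 11 points (0.78 nM to 46 µM) for MIPE and several concentrations (0.59 nM to 46 µM) for NPC in primary, 11 points in follow-up. Readout: ATP luminescence at 48 h.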

The nature of assay [6]: qHTS of pediatric cancer cell lines to identify multiple opportunities for drug repurposing: Confirmatory screen for SK-N-MC cells (AID 1347111).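 Also: potency is read from the fitted curve at half-maximal effect; cells exposed to compound for 48 h before the readout; nearly all actives have a fitted effect of over 70% in size.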 An outline of the steps:
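Seed 500-1,000 cells/well; rest 5 h at 37 degrees C. Pin-transfer compounds, 11-point titration. Incubate 48 h. Add CellTiter-Glo, 15 min RT, read luminescence.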

A short description of assay [7]: qHTS of pediatric cancer cell lines to identify multiple opportunities for drug repurposing: Confirmatory screen for BT-12 cells (AID 1347112). Also: potency is read from the fitted curve at half-maximal effect; nearly all actives have a fitted effect of over 55% in size. An outline of the steps:
as §1

Assay [8] can be described thus: qHTS of pediatric cancer cell lines to identify multiple opportunities for drug repurposing: Confirmatory screen for LAN-5 cells (AID 1347113). Also: nearly all actives have a fitted effect of over 65% in size. Also: potency is read from the fitted curve at half-maximal effect. An outline of the steps:
as §1

Assay [9] can be described thus: qHTS of pediatric cancer cell lines to identify multiple opportunities for drug repurposing: Confirmatory screen for DAOY cells (AID 1347114). Also: nearly all actives have a fitted effect of over 65% in size. Also: potency is read from the fitted curve at half-maximal effect. An outline of the steps: (§2)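 Viability measured as metabolically active cells via CellTiter-Glo luminescence following 48 hours of compound exposure, 11-point dilutions in confirmatory testing. 500-1,000 cells/well plated 5 hours before dosing; controls were DMSO and 2.3 µM bortezomib.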

A short description of assay [10]: qHTS of pediatric cancer cell lines to identify multiple opportunities for drug repurposing: Confirmatory screen for NB-EBc1 cells (AID 1347115).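 Also: cells exposed to compound for 48 h before the viability read; nearly all actives have a fitted effect of over 45% in size.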 Also: potency is read from the fitted curve at half-maximal effect. An outline of the steps: as §1
Assay [11] in a line: qHTS of pediatric cancer cell lines to identify multiple opportunities for drug repurposing: Confirmatory screen for SJ-GBM2 cells (AID 1347116). Also: nearly all actives have a fitted effect of over 60% in size. Also: potency is read from the fitted curve at half-maximal effect. An outline of the steps:
as §2

Assay [12] is described as follows: qHTS of pediatric cancer cell lines to identify multiple opportunities for drug repurposing: Confirmatory screen for BT-37 cells (AID 1347117). Also: potency is read from the fitted curve at half-maximal effect; nearly all actives have a fitted effect of over 55% in size. An outline of the steps:
as §1

The nature of assay [13]: qHTS of pediatric cancer cell lines to identify multiple opportunities for drug repurposing: Confirmatory screen for TC32 cells (AID 1347118).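 Also: potency is read from the fitted curve at half-maximal effect; cells exposed to compound for 48 h before the read; nearly all actives have a fitted effect of over 65% in size.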 An outline of the steps: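 TC32 cells, 500-1,000/well in growth medium, compound-treated 48 h at 37 °C; viability from CellTiter-Glo luminescence. Primary screen: MIPE 11-point (0.78 nM–46 µM final), NPC 8-point (0.59 nM–46 µM final); confirmatory at 11-point dilutions.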

Assay [14] is described as follows: qHTS of pediatric cancer cell lines to identify multiple opportunities for drug repurposing: Confirmatory screen for U-2 OS cells (AID 1347122). Also: nearly all actives have a fitted effect of over 65% in size. Also: potency is read from the fitted curve at half-maximal effect. An outline of the steps: as §1
Assay [15] is described as follows: qHTS of pediatric cancer cell lines to identify multiple opportunities for drug repurposing: Confirmatory screen for Rh41 cells (AID 1347123).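 Also: 48 h compound exposure; nearly all actives have a fitted effect of over 60% in size.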 Also: potency is read from the fitted curve at half-maximal effect. An outline of the steps:
as §1

Assay [16] in a line: qHTS of pediatric cancer cell lines to identify multiple opportunities for drug repurposing: Confirmatory screen for RD cells (AID 1347124). Also: potency is read from the fitted curve at half-maximal effect. An outline of the steps:
as §1

Assay [17] can be described thus: qHTS of pediatric cancer cell lines to identify multiple opportunities for drug repurposing: Confirmatory screen for Rh18 cells (AID 1347125). Also: potency is read from the fitted curve at half-maximal effect; nearly all actives have a fitted effect of over 55% in size. An outline of the steps: as §1
Assay [18] can be described thus: qHTS of pediatric cancer cell lines to identify multiple opportunities for drug repurposing: Confirmatory screen for Rh30 cells (AID 1347126). Also: nearly all actives have a fitted effect of over 55% in size. Also: potency is read from the fitted curve at half-maximal effect. An outline of the steps: as §1
Assay [19] in a line: qHTS of pediatric cancer cell lines to identify multiple opportunities for drug repurposing: Confirmatory screen for Saos-2 cells (AID 1347127). Also: nearly all actives have a fitted effect of over 60% in size. Also: potency is read from the fitted curve at half-maximal effect. An outline of the steps: as §1
A short description of assay [20]: qHTS of pediatric cancer cell lines to identify multiple opportunities for drug repurposing: Confirmatory screen for control Hh wild type fibroblast cells (AID 1347121). Also: nearly all actives have a fitted effect of over 70% in size. Also: potency is read from the fitted curve at half-maximal effect. An outline of the steps:
as §1

Each structure is given as a SMILES string. Records with an inconclusive call do not appear. Calls of active or inactive are those of the source. Calls follow the shape of the dose curve; as a rule, active = well fitted curve in the direction sought with a large enough effect; inconclusive = small, poorly fitted or top-dose-only effect, or another doubt; inactive = no such curve, though single readings can be large; an effect the other way counts as inactive or inconclusive.

Turning to `CC(=O)Nc1ccc(OC(=O)c2ccccc2OC(C)=O)cc1`, the Potency result in assay [1] and in assay [2] was “inactive” in each case.
Consider `CN1CCN(CCC(=O)N2c3ccccc3Sc3ccc(C(F)(F)F)cc32)CC1`, for which the Potency entry in assay [3] was “inactive”.
As for `CCOC(=O)Nc1ccc2c(c1)N(C(=O)CCN1CCOCC1)c1ccccc1S2`, the Potency result in assay [1] and in [2] was “inactive” each time.
Turning to `COP(=O)(OC)OC(c1ccc(Cl)cc1)P(=O)(OC)OC` (stereo unspecified), the Potency entry in assay [1] and in [2] was “inactive” throughout.
Take `C[C@@]12C(=O)OC(=O)[C@]1(C)C1CCC2O1`: the Potency in assay [2] is 2.66 µM (active); in [4], 2.93 µM (active); in assay [5] it was 7.37 µM (active); in assay [6], 3.29 µM (active); in assay [7] it was 8.27 µM (active); in assay [8], 2.93 µM (active). The Potency is 2.93 µM (active) in assay [9]; 5.22 µM (active) in assay [10]; 8.27 µM (active) in assay [11]; 2.08 µM (active) in assay [12]; 3.29 µM (active) in [13]; 2.93 µM (active) in assay [14]. Besides, the Potency in [15] was 2.08 µM (active); in assay [16], 6.57 µM (active); in assay [17], 3.29 µM (active); in [18] it was 3.69 µM (active); in assay [19], 2.93 µM (active).
Turning to `CC(C)[N+](C)(C)CC(O)COc1cccc2ccccc12` (stereo unspecified), the Potency result in assay [1] and in assay [2] was “inactive” each time.
For the compound `OC[C@H]1O[C@@H]2O[C@H]3[C@H](O)[C@@H](O)[C@@H](O[C@H]4[C@H](O)[C@@H](O)[C@@H](O[C@H]5[C@H](O)[C@@H](O)[C@@H](O[C@H]6[C@H](O)[C@@H](O)[C@@H](O[C@H]7[C@H](O)[C@@H](O)[C@@H](O[C@H]8[C@H](O)[C@@H](O)[C@@H](O[C@H]1[C@H](O)[C@H]2O)O[C@@H]8CO)O[C@@H]7CO)O[C@@H]6CO)O[C@@H]5CO)O[C@@H]4CO)O[C@@H]3CO`, the Potency result in [1] and in assay [2] was “inactive” throughout.
Turning to `OCCOCCN1CCN(C2=Nc3ccccc3Sc3ccccc32)CC1`, the Potency entry in assay [1] and in assay [2] was “inactive” throughout.
For `CC(=O)OCC(=O)[C@H]1CC[C@H]2[C@@H]3CCC4=CC(=O)CC[C@]4(C)[C@H]3CC[C@]12C`, the Potency entry in [1] and in assay [2] was “inactive” throughout.
Turning to `CCCc1ncc(C[n+]2ccccc2C)c(N)n1`, the Potency result in assay [1] and in assay [2] was “inactive” each time.
`CCN1/C(=C/C=C/c2sc3ccccc3[n+]2CC)Sc2ccccc21`: the Potency in assay [3] was 3.26 µM (active); in assay [2], 1.64 µM (active); in assay [4] it was 1.31 µM (active); in assay [5] it was 0.456 µM (active); in [6] it was 0.827 µM (active); in [7] it was 1.17 µM (active). Moreover, the Potency in assay [8] was 0.737 µM (active); in assay [9], 0.362 µM (active); in [10] it was 2.61 µM (active); in assay [11], 2.04 µM (active); in [12], 0.827 µM (active); in [13] it was 1.04 µM (active). For the same compound, the Potency in assay [20] was 0.465 µM (active); in [14] it was 0.811 µM (active); in assay [15] it was 0.512 µM (active); in [17], 5.22 µM (active); in assay [19], 4.14 µM (active). For the same compound, the Potency entry in [18] was “inactive”.
`CC(=O)Nc1ncc([N+](=O)[O-])s1`: the Potency result in assay [1] and in [2] was “inactive” throughout.
Consider `COC(=O)C(c1ccccc1Cl)N1CCc2sccc2C1` (stereo unspecified), for which the Potency result in assay [1] and in assay [2] was “inactive” each time.
`COc1ccc(CCN(C)CCCN2CCc3cc(OC)c(OC)cc3CC2=O)cc1OC`: the Potency entry in assay [1] and in assay [2] was “inactive” throughout.
In the case of `CC(O)Cn1cnc2c1c(=O)n(C)c(=O)n2C` (stereo unspecified), the Potency entry in [1] and in assay [2] was “inactive” each time.
Regarding `CC(=O)Nc1ccc(CC(=O)O)cc1`, the Potency result in [1] and in assay [2] was “inactive” in each case.
With `CCCN(CCc1cccs1)[C@H]1CCc2c(O)cccc2C1`, the Potency entry in assay [1] and in assay [2] was “inactive” in each case.
With `C=C[C@@]1(C)CC(=O)[C@]2(O)[C@@]3(C)[C@@H](O)CCC(C)(C)[C@@H]3[C@H](O)[C@H](OC(C)=O)[C@@]2(C)O1`, the Potency result in [1], in [2], in assay [4], in [5], in assay [8] and in assay [9] was “inactive” each time. For the same compound, the Potency entry in assay [10], in assay [20], in [14] and in [15] was “inactive” in each case.
As for `C=CCN1CCc2nc(N)sc2CC1`, the Potency entry in assay [1] and in [2] was “inactive” throughout.
Take `CC(=O)Nc1ccc(S(=O)(=O)Nc2ccc([N+](=O)[O-])cc2)cc1`: the Potency entry in assay [1] and in assay [2] was “inactive” throughout.
With `c1ccc(-c2nc[nH]c2-c2ccccc2)cc1`, the Potency entry in assay [1] and in assay [2] was “inactive” each time.
Regarding `CCCCCCCCCCCCCC[N+](C)(C)Cc1ccccc1`, the Potency in [2] was 18.8 µM (active).
Regarding `CC(C)(Cc1c[nH]c2ccccc12)NCC(O)COc1ccccc1C#N` (stereo unspecified), the Potency entry in [1] and in [2] was “inactive” throughout.
In the case of `CCN(CC)CCOc1ccc2c(c1)C(=O)c1cc(OCCN(CC)CC)ccc1-2`, the Potency entry in [1], in [20], in assay [14], in assay [16] and in [19] was “inactive” in each case. For the same compound, the Potency in assay [4] is 18.5 µM (active); in [6], 7.37 µM (active); in assay [8] it was 11.7 µM (active); in [12], 20.8 µM (active); in [13], 9.27 µM (active); in assay [15], 23.3 µM (active).
Take `C#C[C@]1(O)CC[C@H]2[C@@H]3CCC4=CC(=O)CC[C@@H]4[C@H]3CC[C@@]21CC`: the Potency result in assay [1] and in assay [2] was “inactive” in each case.
Take `O=C(Oc1cccc2cccnc12)c1ccccc1`: the Potency result in [1], in [9], in [11], in assay [20], in [14] and in [16] was “inactive” each time. In addition, the Potency result in [18] was “inactive”. In addition, the Potency in assay [7] is 9.27 µM (active); in assay [8] it was 9.27 µM (active); in assay [12], 20.8 µM (active); in [15], 8.27 µM (active).
Consider `Cn1c(=O)c2[nH]c(Br)nc2n(C)c1=O`, for which the Potency entry in assay [1] and in [2] was “inactive” throughout.
Turning to `CO[C@H]1C=CO[C@@]2(C)Oc3c(C)c(O)c4c(O)c(c(/C=N/N5CCN(C)CC5)c(O)c4c3C2=O)NC(=O)/C(C)=C\C=C[C@H](C)[C@H](O)[C@@H](C)[C@@H](O)[C@@H](C)[C@H](OC(C)=O)[C@@H]1C`, the Potency entry in assay [3] and in assay [2] was “inactive” in each case.
Consider `NS(=O)(=O)c1cc2c(cc1Cl)NC(CC1CCCC1)NS2(=O)=O` (stereo unspecified), for which the Potency result in [1] and in assay [2] was “inactive” in each case.
Turning to `O=C1C(O)=C(O)C(=O)C(O)=C1O`, the Potency entry in assay [1] and in [2] was “inactive” throughout.
With `CCCCC(CC)COC(=O)/C=C/c1ccc(OC)cc1` (stereo unspecified), the Potency entry in [1] and in assay [2] was “inactive” in each case.
Consider `C=C[C@H]1CN2CC[C@H]1C[C@@H]2[C@@H](O)c1ccnc2ccc(OC)cc12`, for which the Potency entry in assay [1] and in [2] was “inactive” throughout.
For the compound `O=C1C(CCS(=O)c2ccccc2)C(=O)N(c2ccccc2)N1c1ccccc1` (stereo unspecified), the Potency entry in [1] and in assay [2] was “inactive” each time.
